Assay results from PubChem BioAssay (EPA / NIEHS).
Active and inactive are the calls of the source. How the source made its calls: active means hit-call score of the fitted dose curve at least 0.9, where 1 is the maximum; inactive means score below 0.9.

Key:
[1] = read-out: Human Leukocyte Antigen - DR isotype (HLADR), HLA-DRA (gene 3122); experiment: BSK_BE3C_HLADR: BioMAP Diversity Plus: BE3C Assay for Human Leukocyte Antigen - DR isotype (HLADR) Biomarker Activity (AID 2283032); conditions: primary human bronchial epithelial cells; actives raise or lower the signal
Outline: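 Cell-surface HLA-DR ELISA readout at 24 h after dosing in the BE3C primary human lung bronchial epithelial system; gain or loss of signal against DMSO, with parallel sulforhodamine B staining of total protein for overt cytotoxicity.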

[2] = read-out: Vascular cell adhesion molecule 1 (VCAM1), VCAM1 (gene 7412); experiment: BSK_4H_VCAM1: BioMAP Diversity Plus: 4H Assay for Vascular cell adhesion molecule 1 (VCAM1) Biomarker Activity (AID 2283033); conditions: primary human endothelial cells (HUVEC); actives raise or lower the signal;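 further: cell-surface VCAM-1 protein measured by ELISA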
Outline: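 VCAM-1 ELISA read 24 h after chemical dosing of HUVEC in the BioMAP 4H system, with gain or loss of signal fitted relative to DMSO. Parallel SRB staining (560 nm) checked overt cytotoxicity.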

[3] = read-out: Monokine induced gamma interferon (MIG), CXCL9 (gene 4283); experiment: BSK_BE3C_MIG: BioMAP Diversity Plus: BE3C Assay for Monokine induced gamma interferon (MIG) Biomarker Activity (AID 2283035); conditions: primary human bronchial epithelial cells; actives raise or lower the signal
Outline: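 Dose cells (human primary bronchial epithelial), incubate 24 h, quantify MIG by ELISA, then fit concentration–response in both directions relative to DMSO control.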

[4] = read-out: Transforming growth factor beta 1 (TGFb1), TGFB1 (gene 7040); experiment: BSK_BE3C_TGFb1: BioMAP Diversity Plus: BE3C Assay for Transforming growth factor beta 1 (TGFb1) Biomarker Activity (AID 2283036;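 on outcome: TGF-b1 protein level measured by ELISA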); conditions: primary human bronchial epithelial cells; actives raise or lower the signal
Outline: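 ELISA readout of TGF-b1 from human lung bronchial epithelial primary cells, taken 24 h post-treatment. Gain or loss of signal fitted relative to DMSO baseline, with parallel SRB staining for overt cytotoxicity.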

[5] = read-out: Plasminogen activator inhibitor-1 (PAI1), SERPINE1 (gene 5054); experiment: BSK_BE3C_PAI1: BioMAP Diversity Plus: BE3C Assay for Plasminogen activator inhibitor-1 (PAI1) Biomarker Activity (AID 2283037); conditions: primary human bronchial epithelial cells; actives raise or lower the signal
Outline: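 PAI-1 was measured by ELISA in human primary bronchial epithelial cultures 24 h after chemical dosing, with cytotoxicity checked by SRB total-protein staining in parallel cultures. Activity was fitted in both directions relative to DMSO.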

[6] = read-out: urokinase plasminogen activator (uPA), PLAU (gene 5328); experiment: BSK_BE3C_uPA: BioMAP Diversity Plus: BE3C Assay for urokinase plasminogen activator (uPA) Biomarker Activity (AID 2283038); conditions: primary human bronchial epithelial cells; actives raise or lower the signal;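 on outcome: uPA protein level quantified by ELISA in cell cultures; uPA read one day after compound addition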
Outline: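 Measured by ELISA: uPA from human primary bronchial epithelial cells 24 h after chemical treatment. Values derive from bidirectional curve fitting with DMSO serving as negative control. Total protein by SRB staining in parallel wells flagged overt cytotoxicity.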

[7] = read-out: Urokinase-type plasminogen activator receptor (uPAR), PLAUR (gene 5329); experiment: BSK_BE3C_uPAR: BioMAP Diversity Plus: BE3C Assay for Urokinase-type plasminogen activator receptor (uPAR) Biomarker Activity (AID 2283039); conditions: primary human bronchial epithelial cells; actives raise or lower the signal;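 on outcome: cells exposed to compound for one day before measurement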
Outline: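 uPAR levels were measured by ELISA after 24 h compound treatment of primary human bronchial epithelial cells, fitted in both directions relative to DMSO. Parallel SRB staining served as the cytotoxicity read-out.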

[8] = read-out: Interleukin-6 (IL6), IL6 (gene 3569); experiment: BSK_CASM3C_IL6: BioMAP Diversity Plus: CASM3C Assay for Interleukin-6 (IL6) Biomarker Activity for (AID 2283040); conditions: primary human coronary artery smooth muscle cells; actives raise or lower the signal
[9] = read-out: Tissue plasminogen activator (tPA), PLAT (gene 5327); experiment: BSK_BE3C_tPA: BioMAP Diversity Plus: BE3C Assay for Tissue plasminogen activator (tPA) Biomarker Activity (AID 2283041); conditions: primary human bronchial epithelial cells; actives raise or lower the signal;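 on outcome: tPA level quantified by ELISA one day after compound addition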
Outline: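 tPA measured by ELISA 24 h after dosing human primary bronchial epithelial cells (BE3C system). Changes in either direction were fitted against DMSO. Parallel cultures were stained with SRB to flag overt cytotoxicity.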

[10] = read-out: Interleukin-8 (IL8), CXCL8 (gene 3576); experiment: BSK_CASM3C_IL8: BioMAP Diversity Plus: CASM3C Assay for Interleukin-8 (IL8) Biomarker Activity (AID 2283042); conditions: primary human coronary artery smooth muscle cells; actives raise or lower the signal;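 further: IL-8 protein level quantified by ELISA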
[11] = read-out: Human Leukocyte Antigen - DR isotype (HLADR), HLA-DRA (gene 3122); experiment: BSK_CASM3C_HLADR: BioMAP Diversity Plus: CASM3C Assay for Human Leukocyte Antigen - DR isotype (HLADR) Biomarker Activity (AID 2283043); conditions: primary human coronary artery smooth muscle cells; actives raise or lower the signal;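 further: cell-surface HLA-DR protein level quantified by ELISA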
[12] = read-out: Macrophage colony-stimulating factor (MCSF), CSF1 (gene 1435); experiment: BSK_CASM3C_MCSF: BioMAP Diversity Plus: CASM3C Assay for Macrophage colony-stimulating factor (MCSF) Biomarker Activity (AID 2283044); conditions: primary human coronary artery smooth muscle cells; actives raise or lower the signal;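 further: M-CSF protein amount quantified by ELISA after 24 h exposure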
[13] = read-out: Low-density lipoprotein receptor (LDLR), LDLR (gene 3949); experiment: BSK_CASM3C_LDLR: BioMAP Diversity Plus: CASM3C Assay for Low-density lipoprotein receptor (LDLR) Biomarker Activity (AID 2283045); conditions: primary human coronary artery smooth muscle cells; actives raise or lower the signal;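 further: LDLR protein level on the cell surface quantified by ELISA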
[14] = read-out: Monocyte Chemoattractant Protein-1 (MCP1), CCL2 (gene 6347); experiment: BSK_CASM3C_MCP1: BioMAP Diversity Plus: CASM3C Assay for Monocyte Chemoattractant Protein-1 (MCP1) Biomarker Activity (AID 2283046); conditions: primary human coronary artery smooth muscle cells; actives raise or lower the signal;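 further: MCP-1 level quantified by ELISA 24 h after dosing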
[15] = BSK_CASM3C_Proliferation: Cell Proliferation Assessment in the BioMAP Diversity Plus: CASM3C Assay (AID 2283047); conditions: primary human coronary artery smooth muscle cells;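 further: sulforhodamine B total protein stain as relative cell number at 560 nm; sub-confluent cells exposed 48 h before staining; fitted both ways against DMSO so gain or loss of cell number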
[16] = read-out: Monokine induced gamma interferon (MIG), CXCL9 (gene 4283); experiment: BSK_CASM3C_MIG: BioMAP Diversity Plus: CASM3C Assay for Monokine induced gamma interferon (MIG) Biomarker Activity (AID 2283048); conditions: primary human coronary artery smooth muscle cells; actives raise or lower the signal;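 further: MIG protein level measured by ELISA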
[17] = read-out: serum amyloid A (SAA), SAA1 (gene 6288); experiment: BSK_CASM3C_SAA: BioMAP Diversity Plus: CASM3C Assay for serum amyloid A (SAA) Biomarker Activity (AID 2283049); conditions: primary human coronary artery smooth muscle cells; actives raise or lower the signal;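 further: SAA protein level quantified by ELISA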
[18] = BSK_CASM3C_SRB: Viability Assessment in the BioMAP Diversity Plus: CASM3C Assay (AID 2283050); conditions: primary human coronary artery smooth muscle cells
[19] = read-out: Thrombomodulin, THBD (gene 7056); experiment: BSK_CASM3C_Thrombomodulin: BioMAP Diversity Plus: CASM3C Assay for Thrombomodulin Biomarker Activity (AID 2283051); conditions: primary human coronary artery smooth muscle cells; actives raise or lower the signal;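 further: thrombomodulin protein level measured by ELISA 24 h after dosing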
[20] = read-out: Interferon-gamma inducible Protein 10 (IP10), CXCL10 (gene 3627); experiment: BSK_BE3C_IP10: BioMAP Diversity Plus: BE3C Assay for Interferon-gamma inducible Protein 10 (IP10) Biomarker Activity (AID 2283034); conditions: primary human bronchial epithelial cells; actives raise or lower the signal
Outline: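 IP-10 quantified by ELISA in human primary bronchial epithelial cell cultures at 24 hours post-dosing. Gain or loss of signal fitted relative to DMSO; parallel SRB staining assessed overt cytotoxicity.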

SMILES: NCCOCCOCCN
- outcome [1]: inactive
- outcome [2]: inactive
- outcome [3]: inactive
- outcome [4]: inactive
- outcome [5]: inactive
- outcome [6]: inactive
- outcome [7]: inactive
- outcome [8]: inactive
- outcome [9]: inactive
- outcome [10]: inactive
- outcome [11]: inactive
- outcome [12]: inactive
- outcome [13]: inactive
- outcome [14]: inactive
- outcome [15]: inactive
- outcome [16]: inactive
- outcome [17]: inactive
- outcome [18]: inactive
- outcome [19]: inactive

SMILES: Cc1ccc(-c2cc(C(F)(F)F)nn2-c2ccc(S(N)(=O)=O)cc2)cc1
- AC50 [1]: 33.4 µM (active)
- AC50 [20]: 30.6 µM (active)
- AC50 [3]: 39.1 µM (active)
- AC50 [4]: 20 µM (active)
- AC50 [5]: 36.6 µM (active)
- AC50 [6]: 35.9 µM (active)
- AC50 [7]: 31.6 µM (active)
- AC50 [8]: 32.9 µM (active)
- AC50 [9]: 18.6 µM (active)
- AC50 [10]: 32.7 µM (active)
- AC50 [11]: 32.4 µM (active)
- AC50 [13]: 22.5 µM (active)
- AC50 [14]: 31.5 µM (active)
- AC50 [15]: 30.8 µM (active)
- AC50 [16]: 31 µM (active)
- AC50 [17]: 31.2 µM (active)
- AC50 [18]: 33.9 µM (active)
- AC50 [19]: 4.85 µM (active)

SMILES: CN(C)CCCN1c2ccccc2Sc2ccc(Cl)cc21
- AC50 [3]: 38.4 µM (active)
- AC50 [4]: 32.1 µM (active)
- AC50 [5]: 31.9 µM (active)
- AC50 [6]: 36.4 µM (active)
- AC50 [7]: 29.4 µM (active)
- outcome [8]: inactive
- AC50 [9]: 32.1 µM (active)
- outcome [10]: inactive
- AC50 [11]: 27.7 µM (active)
- AC50 [12]: 11.2 µM (active)
- AC50 [13]: 5.41 µM (active)
- AC50 [14]: 20 µM (active)
- AC50 [15]: 28 µM (active)
- outcome [16]: inactive
- outcome [17]: inactive
- AC50 [18]: 28.5 µM (active)
- AC50 [19]: 15 µM (active)

SMILES: NC1CCCCC1
- outcome [1]: inactive
- outcome [3]: inactive
- outcome [4]: inactive
- outcome [5]: inactive
- outcome [6]: inactive
- outcome [7]: inactive
- outcome [8]: inactive
- outcome [9]: inactive
- outcome [10]: inactive
- outcome [11]: inactive
- outcome [12]: inactive
- outcome [13]: inactive
- outcome [14]: inactive
- outcome [15]: inactive
- outcome [16]: inactive
- outcome [17]: inactive
- outcome [18]: inactive
- outcome [19]: inactive

SMILES: O=C(O)c1[nH]n(-c2ccc(S(=O)(=O)O)cc2)c(=O)c1N=Nc1ccc(S(=O)(=O)O)cc1
- outcome [1]: inactive
- outcome [3]: inactive
- outcome [4]: inactive
- outcome [5]: inactive
- outcome [6]: inactive
- outcome [7]: inactive
- outcome [8]: inactive
- outcome [9]: inactive
- outcome [10]: inactive
- outcome [11]: inactive
- outcome [12]: inactive
- outcome [13]: inactive
- outcome [14]: inactive
- outcome [15]: inactive
- outcome [16]: inactive
- outcome [17]: inactive
- outcome [18]: inactive
- outcome [19]: inactive

SMILES: CCc1nc(N)nc(N)c1-c1ccc(Cl)cc1
- outcome [1]: inactive
- outcome [3]: inactive
- outcome [4]: inactive
- outcome [5]: inactive
- outcome [6]: inactive
- outcome [7]: inactive
- outcome [8]: inactive
- outcome [9]: inactive
- outcome [10]: inactive
- outcome [11]: inactive
- outcome [12]: inactive
- outcome [13]: inactive
- outcome [14]: inactive
- outcome [15]: inactive
- outcome [16]: inactive
- outcome [17]: inactive
- outcome [18]: inactive
- outcome [19]: inactive

SMILES: CCC(C)N(C)C(=O)c1cc2ccccc2c(-c2ccccc2Cl)n1 (centres undefined)
- outcome [1]: inactive
- outcome [3]: inactive
- outcome [4]: inactive
- outcome [5]: inactive
- outcome [6]: inactive
- outcome [7]: inactive
- outcome [8]: inactive
- outcome [9]: inactive
- outcome [10]: inactive
- outcome [11]: inactive
- outcome [12]: inactive
- outcome [13]: inactive
- outcome [14]: inactive
- outcome [15]: inactive
- outcome [16]: inactive
- outcome [17]: inactive
- outcome [18]: inactive
- outcome [19]: inactive

SMILES: CC1(C)C(=O)NC(=O)N1CO
- outcome [1]: inactive
- outcome [3]: inactive
- outcome [4]: inactive
- outcome [5]: inactive
- outcome [6]: inactive
- outcome [7]: inactive
- outcome [8]: inactive
- outcome [9]: inactive
- outcome [10]: inactive
- outcome [11]: inactive
- outcome [12]: inactive
- outcome [13]: inactive
- outcome [14]: inactive
- outcome [15]: inactive
- outcome [16]: inactive
- outcome [17]: inactive
- outcome [18]: inactive
- outcome [19]: inactive
